Screening results deposited in PubChem by National Center for Advancing Translational Sciences (NCATS).
Pf growth 48h = Primary qHTS for delayed death inhibitors of the malarial parasite plastid, 48 hour incubation; Potency, µM (top dose mostly 28.7 µM), without a hit: at the highest dose activity change, negative = inhibition, usual class: inhibitors; AID 504832, 2011; hit rate 5.9% among 310,000; P. falciparum luciferase growth in erythrocytes, 48 h; further: potency means the concentration at half of the fitted maximal effect
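A one-generation exposure of luciferase-tagged malaria parasites in RPMI 1640/Albumax erythrocyte culture, 37 C and 5% CO2. Inhibition is inferred from decreased luminescence after adding detection reagent.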
HCMV inh = qHTS Assay for inhibitors of the human cytomegalovirus (HCMV) | hit rate 4.5% among 410,000 | activity change, negative = inhibition, % at 57.5 µM | HFF cells, HCMV-luciferase reporter, 72 h; stronger effect = lower value; in the data active means activity change below about -60%; inconclusive means no clear call, values can overlap the other calls; inactive means above about -39%
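Compounds were evaluated in HFFs infected with an HCMV luciferase reporter virus (MOI 1 PFU/cell). Luciferase in lysates collected 72 h post infection served as the replication measure.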
LASV entry inh = qHTS for Inhibitors of binding or entry into cells for Lassa Virus; hit rate 1.2% among 300,000; Lassa virus pseudotype entry inhibition, cell reporter; Potency, µM (doses to about 37.9 µM), for inactives: at the top dose activity change, negative = inhibition, most hits filed as inhibitors; calls by dose curve; tested in HEK293 cells; further: potency means the concentration at half of the fitted maximal effect; nearly all actives have a fitted effect of over 50% in size
Marburg entry inh = qHTS for inhibitors of binding or entry into cells for Marburg Virus; AID 540276, 2011; Potency, µM (series often up to 37.8 µM), for the others: at the highest dose activity change, negative = inhibition, usual class: inhibitors; Marburg virus pseudotyped entry inhibition, cell reporter; hit rate 1.8% among 300,000; calls by dose curve; tested in HEK293 cells; further: potency means the concentration at half of the fitted maximal effect
Pf growth 96h = Primary qHTS for delayed death inhibitors of the malarial parasite plastid, 96 hour incubation; P. falciparum luciferase reporter growth, 96 h; Potency, µM (doses to about 28.7 µM), for the others: top-dose activity change, negative = inhibition, usual class: inhibitors; hit rate 6.9% among 320,000; AID 504834, 2011; further: potency means the concentration at half of the fitted maximal effect
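Compounds incubated with erythrocytes infected by luciferase-expressing P. falciparum (2% hematocrit, 0.05% parasitemia final) for 96 hours, 37 C in 5% CO2. Growth inhibition scored as decreased luciferase luminescence.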
HCV inh = qHTS Assay for Inhibitors of Hepatitis C Virus (HCV); Huh7.5.1 HCVcc-Cre infection, luciferase reporter, 44 h; Potency, µM (highest dose often 41.8 µM), inactives show at the top dose activity change, negative = inhibition, most hits filed as inhibitors; hit rate 3.4% among 340,000; AID 651820, 2012; further: potency means the concentration at half of the fitted maximal effect
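Luciferase read-out (15 sec integration) after a 15 min room-temperature substrate step quantifies HCVcc-Cre infection. Cells, 1,000 per well, had compound added 4 h post-plating, then virus at ~0.5 moi, and were cultured 44 h.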
The depositor's hits bear a star; ? = inconclusive; · = no result shown; [ ] = another dose, or the depositor's remark. Rows were chosen to be rich in hits. Some 14% of all compounds tested hit in one or more screens of this group. Unless noted, the call rests on the fitted dose curve; in most records, active means well fitted inhibition curve with a large enough effect; inconclusive means small, poorly fitted or top-dose-only effect, or another doubt; inactive means no such curve, though single readings can be large or run the other way. On the % scale 0 is the no-effect control and ±100 the full control effect.

SMILES	Pf growth 48h	HCMV inh	LASV entry inh	Marburg entry inh	Pf growth 96h	HCV inh
O=C(c1ccc2c(c1)N(Cc1ccc(F)cc1)C(=O)c1ccccc1S2(=O)=O)N1CCC(Cc2ccccc2)CC1	·	-64*	?	?	·	·
CCc1cccc(CC)c1NC(=O)NC1CCCCC1	2%	7	16%	?	75%	8%
COc1ccc(NC(=O)c2cc(C3CCCCN3C(=O)c3ccc(NC(C)=O)cc3)on2)c(C)c1 (stereo not drawn)	·	-15	·	·	·	·
O=C(CCSCc1ccccc1Cl)NCc1ccc(F)cc1Cl	·	-10	4%[46.1 µM]	·	·	·
COc1ccc(NC(=O)COC(=O)CO/N=C(\C)c2ccc3c(c2)OCO3)cc1S(N)(=O)=O	-1%	2	12%	5%	-2%	20%
COc1cc(/C=N/NC(N)=O)c(Br)cc1OCC(=O)Nc1ccccc1C	3%	-26	?	11µM*	29%	-29%
Cc1cc(C)n(-c2ccc(C(=O)NCC(c3ccco3)N3CCCC3)cc2)n1 (stereo not drawn)	?	93	·	·	5.2µM*	0%
Cc1ccc(S(=O)(=O)N(C)C)cc1NC(=O)C(C)N(C)Cc1sccc1C (stereo not drawn)	?	-61*	·	?	-23%	7.1µM*
COc1ccccc1-n1c(SCC(N)=O)nnc1-c1ccccc1	-15%	28	8%	24%	1.7µM*	4%
CCOCCc1nn2c(=O)cc(COC(=O)c3ccccc3OC)nc2s1	·	-1	-19%[46.1 µM]	·	·	·
CCOC(=O)C1CCN(C(C(=O)NC2CCCC2)c2ccc(C)cc2)CC1 (stereo not drawn)	·	-36	·	·	10µM*	-7%
O=C(COC(=O)c1c2c(nc3ccccc13)/C(=C/c1cccc([N+](=O)[O-])c1)CCC2)NC1CCS(=O)(=O)C1 (stereo not drawn)	?	-35	?	?	?	3.5µM*
Cc1ccc(NC(=O)C(C)Oc2ccccc2)cc1S(=O)(=O)N1CCCCCC1 (stereo not drawn)	6.6µM*	-21	·	·	?	?
Cc1cccc(-n2c(CNC(=O)c3ccc(S(=O)(=O)N(C)C)cc3)nnc2SCC(=O)Nc2ccc(F)cc2)c1	12µM*	3	?	28%	?	-7%
COc1cc(OC)c(NC(=O)CN(C)S(=O)(=O)c2ccc3c(c2)CCCC(=O)N3)cc1Cl	·	-28	5%[46.1 µM]	·	·	·
C=CCOc1ccc(CNc2nccs2)cc1OCC	27%	-64*	-5%	14%	-20%	?
O=C(O)CCn1c(=O)[nH]c2ccccc2c1=O	28%	38	·	·	0%	2%
COc1ccc(CN2C(=S)NC(C)(C)CC2(C)O)cc1 (stereo not drawn)	-5%	-33	-14%	?	-11%	3%
Cc1cccc(Nc2nc(N)nc(CCl)n2)c1	?	-104*	?	?	9.3µM*	3.2µM*
O=C(NCc1ccccc1Cl)C1CCCN(C(=O)c2cnn(-c3ccccc3)c2-n2cccc2)C1 (stereo not drawn)	·	-20	-21%[46.1 µM]	-14%[46.1 µM]	·	·
CCOC(=O)c1sc(NC(=O)CCN2CCN(C)CC2)c(C(=O)OCC)c1C	5%	?	11µM*	0%	8%	14µM*
C#Cc1ccc([C@@H]2C=C(C(=O)OCC=C)O[C@H](OCC)[C@H]2CCCO)cc1	?	0	·	·	2.3µM*	-5%
COc1ccc(C(=O)Nc2ccc(/C(C)=N/NC(=O)c3ccccc3O)cc2)cc1OC	25%	-3	13%	13µM*	0%	?
COc1ccc(C(=O)Nc2ccc3c(c2)C(=O)N(C)C3=O)cc1OC	0%	·	1%	?	-1%	?
O=C(CN1C(=O)NC2(CCCC2)C1=O)OCc1ccc(Cl)cc1Cl	7%	-27	-9%	-1%	29%	-11%
SMILES	Pf growth 48h	HCMV inh	LASV entry inh	Marburg entry inh	Pf growth 96h	HCV inh
COC(=O)C1=CN(c2ccc(F)cc2)C(N)=C(C#N)C1c1cccc(OC)c1OC (stereo not drawn)	·	24	·	·	·	·
CC(C)Oc1cc(-n2c(=S)[nH]c3ccccc3c2=O)c(Cl)cc1Cl	5.9µM*	-9	?	-24%	4.7µM*	?
Cn1cc(C=O)c2ccccc21	51%	-10	·	·	10µM*	3%
CCCCCCCCN1C(=O)[C@H](CC(=O)NCc2cccc3ccccc23)C[C@@]2(C(=O)OC)CC(C)(C)CC=C12	·	97	·	·	·	·
CC(C)C[C@@H](CO)N(Cc1ccccc1)S(=O)(=O)N(Cc1ccccc1)[C@H](CO)CC(C)C	4.7µM*	·	·	·	?	?
CCOC(=O)C1=CNS(=O)(=O)NC1c1ccc(Br)cc1F (stereo not drawn)	·	2	·	·	·	-6%
CC(C)(C)c1ccc(/C=C2\Oc3cc(O)ccc3C2=O)cc1	?	-92*	?	?	?	?
CS(=O)(=O)Nc1cccc(C2=NN(C(=O)CCC(=O)O)C(c3cccs3)C2)c1 (stereo not drawn)	-5%[0.00184 µM]	-16	·	·	5%	19%
Oc1ccc(C(=S)N2CCCCC2)cc1Cl	14%	-75*	-10%	-16%	-18%	12%
Cc1ccc(NC(=O)Cn2nnc(C(=O)NCCc3ccccc3)c2N)cc1	·	13	36%[46.1 µM]	-30%[46.1 µM]	·	·
COc1ccc(-c2oc3ncn4nc(-c5ccccc5OC)nc4c3c2-c2ccc(OC)cc2)cc1	·	4	2%[46.1 µM]	·	·	·
O=C(Nc1ccc(S(=O)(=O)NCc2cccnc2)cc1)c1ccccc1Cl	1%	?	-22%	?	117%	8.9µM*
Cc1ccc(-c2nc(CCNC(=O)C(=O)Nc3ccc(F)cc3F)cs2)cc1	·	11	?	·	·	·
CSC1=N/C(=C/c2cccnc2)C(=O)N1Cc1ccc(Cl)cc1	6.6µM*	-16	·	·	?	-15%
CC(=O)Nc1ccc(NC(=O)C2CCC(N3C(=O)C4C5C=CC(C6CC56)C4C3=O)CC2)cc1 (stereo not drawn)	40%	15	·	·	-3%	?
COc1ccc(-c2noc(CSc3nnc(C)n3-c3ccc(F)cc3)n2)cc1	·	-23	-17%[46.1 µM]	-11%[46.1 µM]	·	·
Nc1n[nH]c(-c2ccccc2[N+](=O)[O-])n1	12%	-96*	18%	?	-29%	26%
